# Screening results as filed in PubChem.
# In the library only some 28% were active in any assay of this set; here they are far more common.
# CYP2C9 inh: blockers of cytochrome P450 2C9 activity – biochemical, luminescence, ADME assay, primary screen. CYP2C9 Supersomes, luciferin-H conversion. actives 20% (n = 96,000). P11712. inhibition, % at 5 µM;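 active means blocking of liver enzyme CYP2C9 beyond about 50% at 5 µM, limit read from the data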
# Target sequence (P11712 whole entry, looked up): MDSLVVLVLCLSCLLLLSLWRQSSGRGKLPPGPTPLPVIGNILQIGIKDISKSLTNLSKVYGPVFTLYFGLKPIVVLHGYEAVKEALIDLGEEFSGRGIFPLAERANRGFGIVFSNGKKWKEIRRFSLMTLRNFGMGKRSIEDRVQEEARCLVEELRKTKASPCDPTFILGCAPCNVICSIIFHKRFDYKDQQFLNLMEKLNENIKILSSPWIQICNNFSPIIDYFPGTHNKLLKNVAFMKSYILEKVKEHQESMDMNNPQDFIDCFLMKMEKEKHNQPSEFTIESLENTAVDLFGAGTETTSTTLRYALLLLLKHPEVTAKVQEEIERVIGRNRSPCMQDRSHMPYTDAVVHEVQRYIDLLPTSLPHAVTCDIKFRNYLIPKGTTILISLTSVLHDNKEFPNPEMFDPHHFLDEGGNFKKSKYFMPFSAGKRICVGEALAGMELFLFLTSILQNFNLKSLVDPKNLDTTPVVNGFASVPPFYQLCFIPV
# Mac1 fbg inh: inhibitors of CD11b/CD18 adhesion to fibrinogen, primary screen, K562 cells, luminescence. Integrin beta-2 (Homo sapiens) + Integrin alpha-M (Homo sapiens), P05107+P11215. inhibition, % at 10 µM. ATPlite luminescence; Mn2+ added to activate the integrin. actives 0.54% (n = 93,000);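 active means primary inhibition of 50% or more at 10 µM, then 40% or more on retest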
# CYP2C19 act: human CYP2C19 activators, primary screen, biochemical, luminescence; Cytochrome P450 2C19 (Homo sapiens), P33261; recombinant CYP2C19, luciferin-H EGE luminescence; hits give high values; 0 = fully inhibited enzyme, 1 = untreated enzyme; activation factor at 5 µM; 96,000 tested, under 10 active; AID 1025, 2008;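 active means activation factor of at least 2 at 5 µM in the primary screen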;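 further: 0 = wells with 2.5 mM tranylcypromine and 1 = vehicle-only wells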
# CYP2C9 act: human CYP2C9 activators, primary screen, biochemical, luminescence; Cytochrome P450 2C9 (Homo sapiens), P11712; recombinant CYP2C9, luciferin-H conversion; hits give high values; factor 1 = untreated enzyme, 0 = blocked; activation factor at 5 µM; actives 1.4% (n = 96,000);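 active means activation factor of 2 or more for CYP2C9 at a 5 µM dose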;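 further: 0 = sulfaphenazole-blocked wells and 1 = vehicle-only wells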
# CYP2C19 inhib: blockers of cytochrome P450 2C19 activity – biochemical, luminescence, ADME assay, primary screen. actives 21% (n = 96,000). AID 778, 2007. CYP2C19 Supersomes, luciferin-H EGE luminescence, 30 min. P33261. inhibition, % at 5 µM;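 active means CYP2C19 inhibition above a set limit at 5 µM in the primary screen, cut at about 50% in these data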;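 further: plate controls were negative control wells for no effect and 2.5 mM tranylcypromine positive control for full effect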
# CD11b adhes enh: enhancers of CD11b/CD18 adhesion to fibrinogen, primary screen, K562 cells, luminescence | Integrin beta-2 (Homo sapiens) + Integrin alpha-M (Homo sapiens), P05107+P11215 | ATPlite luminescence | activation, % at 10 µM | actives 0.07% (n = 93,000);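 active means 10 µM primary screen giving 50% or more activity, confirmed by 40% or more on retest at that dose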
# Starred values were filed as active, the others as inactive; · = not tested or not shown.
SMILES,CYP2C9 inh,Mac1 fbg inh,CYP2C19 act,CYP2C9 act,CYP2C19 inhib,CD11b adhes enh
CCn1c(SCC(=O)N2CCCCC2C)nc2ccsc2c1=O (centres undefined),28,-3,0.9,0.7,12,0
Cc1nc(SCC(=O)NCc2ccco2)c2c3c(sc2n1)CCCC3,37,13,0.8,0.6,24,-4
CN1CCN(C(=S)Nc2ccc(Cl)cc2Cl)CC1,11,6,0.9,0.9,9,-2
Cc1c(-c2ccccc2)sc(N)c1C(=O)N1CCOCC1,86*,3,0.1,0.1,88*,-9
CCOC(=O)N1CCN(c2nc(C(F)(F)F)nc3c(C)cc(C)cc23)CC1,-9,25,1.1,1.1,-7,5
CCn1c(N)c(C(=O)NC)sc1=S,50*,67,0.5,0.5,52*,-7
CCC(C)NC(=O)c1ccccc1NC(=O)CN1C(=O)c2ccccc2S1(=O)=O (centres undefined),85*,17,0.9,0.2,10,-2
CCCC1=[N+](CC(=O)c2ccc(C)cc2)CCn2cccc21,·,-7,·,·,·,-3
O=C(CCCOc1ccc(Cl)cc1Cl)N/N=C\C1CCCCC1,16,-11,0.1,0.8,92*,3
CN(CC(=O)Nc1ccc(Cl)cc1)S(=O)(=O)c1cccc2cccnc12,68*,6,0.5,0.3,48,-3
CCOC(=O)CNC(=O)C(Cc1ccccc1)NS(=O)(=O)c1cccs1 (centres undefined),38,19,0.7,0.6,34,-7
COc1ccc(C2CC(=O)c3cnc(NC(=O)c4ccccc4)nc3C2)cc1OC (centres undefined),70*,-8,0.9,0.3,10,3
Cc1ccc(C(=O)OCc2nnc(-c3ccccc3)o2)o1,42,2,0.2,0.6,80*,-2
CS(=O)(=O)N(CCc1ccccc1)CC(=O)N1CCN(c2ccccc2F)CC1,27,·,0.8,0.7,22,-6
CCCCNc1c2c(nc3c(-c4ccccc4)c(C)nn13)CCC2,22,-5,1,0.8,1,-2
Cn1ncc(C#N)c1NC(=O)c1nn2cccnc2c1Cl,4,-18,1.1,1,-11,-2
Cc1ccc(-c2csc(NC(=O)CSc3ncn(-c4ccccc4)n3)n2)cc1,67*,-5,0.4,0.3,64*,21
C=CCn1c(Cc2ccc(OC)cc2)nnc1SCC(=O)NCCc1ccccc1,30,-5,0.7,0.7,26,9
O=C(Nc1ccc2c(c1)OCO2)C1CC(c2ccccc2Cl)=NO1 (centres undefined),-75,3,0.1,1.8,94*,0
CNCC(O)COc1ccccc1 (centres undefined),6,-2,1,0.9,5,-4
O=C(CN1C(=O)c2ccccc2S1(=O)=O)NCCSC1CCCCC1,24,2,0.9,0.8,11,0
CC1CN(c2oc(-c3cccs3)nc2C#N)CC(C)O1 (centres undefined),20,·,0.7,0.8,34,·
COc1cc(CN(C(=S)NCC(=O)NC2CC2)C2CCCC2)cc(OC)c1OC,·,23,·,·,·,-4
O=C(CSc1nccc(=O)[nH]1)Nc1ccc(F)c(Cl)c1,22,-34,1,0.8,-1,4
COc1ccccc1NC(=O)N(Cc1ccccc1)C1=NCC(C)S1 (centres undefined),73*,11,1,0.3,3,-2
SMILES,CYP2C9 inh,Mac1 fbg inh,CYP2C19 act,CYP2C9 act,CYP2C19 inhib,CD11b adhes enh
CC(=O)c1ccccc1NC(=O)CSc1nnc2ccccn12,-6,-1,1,1.1,3,-1
CC(C)NC(=O)NC(=O)COC(=O)CCOc1ccccc1,6,24,1,0.9,2,-3
COc1ccc(Cn2ccc(=O)c(Cc3c(Cl)cccc3Cl)c2C)cc1,-8,·,0.2,1.1,77*,·
C=CCn1c(CSc2nc3ccccc3s2)nnc1SCC(=O)OCC,42,-56,0.2,0.6,77*,-3
O=C1NC(=O)/C(=C\c2ccccc2Oc2ccc(F)c(F)c2)S1,85*,85*,0.9,0.2,13,-8
COCCOC(=O)C1=C(C)NC2=C(C(=O)CCC2)C1c1cc2c(cc1Br)OCO2 (centres undefined),79*,-2,0,0.2,96*,2
COc1ccc(NC(=O)CSc2nnc(Cc3ccccc3)o2)c(OC)c1,26,9,0.3,0.7,71*,-2
c1ccc(OCCCc2nc(-c3cccnc3)no2)cc1,35,-7,0.4,0.7,64*,-3
Cc1nc2ccc(NC(=O)c3ccc(Cl)c(NC(=O)c4cccs4)c3)cc2s1,54*,-14,0.9,0.5,14,8
CCOc1ccc(C2NC(=O)NC(C)=C2C(=O)OC)cc1C (centres undefined),29,0,0.6,0.7,43,-1
CC(C)C(=O)Nc1cccc(C(=O)OCC(=O)c2ccc(Cl)cc2Cl)c1,-163,20,0.9,2.6*,8,-5
O=C(CCN1C(=O)c2ccccc2C1=O)Nc1ccc(F)cc1,0,5,0.6,1,38,-3
CN(C)S(=O)(=O)c1cc(C(=O)NCC2CCCO2)c(Cl)cc1Cl (centres undefined),3,-2,1.1,1,-7,-2
O=C(CCN1CCN(c2ccccc2F)CC1)Nc1ccccc1F,66*,·,0.5,0.3,54*,·
Cc1ccc(NC(=O)COC(=O)c2cc(C)nc3ccccc23)c([N+](=O)[O-])c1,·,-25,·,·,·,19
C#CC1(O)CC(C)NCC1(C)CCC#N (centres undefined),-1,-6,1.1,1,-8,-3
CCOC(=O)c1ccc(NC(=O)C2CC2)cc1,35,0,0.2,0.7,79*,-2
COc1ccc(C(=O)CSc2nnc(C3CCCCC3)n2N)c(OC)c1,-20,-21,0.8,1.2,16,5
C/C(=N\NS(=O)(=O)c1ccc(C)cc1)c1ccc(C)s1,2,·,1.1,1,-9,·
Cc1ccc(OCCNS(=O)(=O)c2cccs2)cc1,85*,6,0,0.2,100*,-1
Cc1onc(-c2ccccc2)c1C(=O)Nc1nc(-c2cc(F)ccc2F)cs1,-14,7,1.1,1.1,-11,1
COCCn1c(C)cc(C(=O)COC(=O)c2ccc3ncsc3c2)c1C,-99,-3,0.7,2*,29,4
O=S(=O)(NCCSc1ccc(Cl)cc1)c1ccc(F)cc1,57*,·,0.6,0.4,37,·
CN(C)c1ccc(C(=O)c2ccccc2)cc1,-9,4,0.1,1.1,88*,-2
Cc1ccccc1NC(=O)C(C)c1cccc(C(=O)c2ccccc2)c1 (centres undefined),78*,·,0.1,0.2,91*,·
